Results on 8 compounds are retold here after PubChem BioAssay (Tox21).

Assay [1] in a line: qHTS assay to identify small molecule antagonists of the androgen receptor (AR) signaling pathway using the MDA cell line in the presence of 0.5 nM R1881 - cell viability counter screen (AID 1259242). Note: nearly all actives have a fitted effect of over 45% in size. In short, it runs like this:
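MDA-kb2 cells (human breast carcinoma, stably carrying MMTV-luciferase reporter) were exposed to compounds with 0.5 nM R1881 (final) for 16 hr at 37C, 0% CO2; viability then read as live-cell protease fluorescence (CellTiter-Fluor, 30 min) in the same wells.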
(In qHTS, concentration-response curves come from the screen itself.)

In assay [2] the target is Androgen receptor (Homo sapiens) (UniProt P10275). In words: qHTS assay to identify small molecule antagonists of the androgen receptor (AR) signaling pathway using the MDA cell line in the presence of 0.5 nM R1881 (AID 1259243). Note: nearly all actives have a fitted effect of over 50% in size. Note: potency is the fitted concentration of half-maximal effect. The gist of the method: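 MDA-kb2 human breast carcinoma cells carrying an MMTV-luciferase reporter (AR- and GR-responsive) were plated, rested 5 hr at 37C, dosed with compounds, then stimulated with 0.5 nM R1881 (final) for 16 hr; luminescence was read after ONE-Glo.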
Androgen receptor (Homo sapiens), sequence (P10275 whole entry, looked up): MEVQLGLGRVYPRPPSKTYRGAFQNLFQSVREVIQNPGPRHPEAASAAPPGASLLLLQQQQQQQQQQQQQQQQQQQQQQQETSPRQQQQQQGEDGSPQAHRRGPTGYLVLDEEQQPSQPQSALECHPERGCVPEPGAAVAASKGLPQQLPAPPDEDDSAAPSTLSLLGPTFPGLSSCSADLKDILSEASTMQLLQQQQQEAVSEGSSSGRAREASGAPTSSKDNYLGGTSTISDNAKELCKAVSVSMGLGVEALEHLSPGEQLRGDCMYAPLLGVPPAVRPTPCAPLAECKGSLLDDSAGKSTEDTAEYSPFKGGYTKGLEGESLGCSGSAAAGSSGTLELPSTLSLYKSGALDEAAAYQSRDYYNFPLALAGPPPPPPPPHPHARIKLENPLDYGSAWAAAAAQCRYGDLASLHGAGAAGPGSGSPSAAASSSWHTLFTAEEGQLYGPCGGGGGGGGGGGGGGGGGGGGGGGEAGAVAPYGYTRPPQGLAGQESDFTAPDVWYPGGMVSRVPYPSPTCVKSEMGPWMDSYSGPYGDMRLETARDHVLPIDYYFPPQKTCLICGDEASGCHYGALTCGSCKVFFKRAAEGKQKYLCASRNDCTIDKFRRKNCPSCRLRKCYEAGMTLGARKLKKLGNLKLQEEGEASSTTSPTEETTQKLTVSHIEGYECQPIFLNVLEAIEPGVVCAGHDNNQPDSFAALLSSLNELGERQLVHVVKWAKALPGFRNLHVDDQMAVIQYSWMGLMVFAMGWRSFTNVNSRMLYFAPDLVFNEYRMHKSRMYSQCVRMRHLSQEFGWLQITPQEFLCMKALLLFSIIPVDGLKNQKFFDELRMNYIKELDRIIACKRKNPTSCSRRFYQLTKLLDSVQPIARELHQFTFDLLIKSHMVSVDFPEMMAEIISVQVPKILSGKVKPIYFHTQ

The target in assay [3] is Estrogen receptor (Homo sapiens) (UniProt P03372). Kind of assay: qHTS assay to identify small molecule antagonists of the estrogen receptor alpha (ER-alpha) signaling pathway using the BG1 cell line in the presence of 0.1 nM 17-beta-estradiol (AID 1259244). Note: nearly all actives have a fitted effect of over 50% in size. Note: potency is the fitted concentration of half-maximal effect. In short, it runs like this: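 VM7Luc4E2 cells (endogenous full-length ER-alpha, stable 4xERE-luciferase) were grown 5 days in phenol red-free medium with charcoal-stripped FBS, then exposed 22 h at 37C to compounds plus 0.1 nM (final) 17beta-estradiol; ONE-Glo luminescence read-out.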
Estrogen receptor (Homo sapiens), sequence (P03372 whole entry, looked up): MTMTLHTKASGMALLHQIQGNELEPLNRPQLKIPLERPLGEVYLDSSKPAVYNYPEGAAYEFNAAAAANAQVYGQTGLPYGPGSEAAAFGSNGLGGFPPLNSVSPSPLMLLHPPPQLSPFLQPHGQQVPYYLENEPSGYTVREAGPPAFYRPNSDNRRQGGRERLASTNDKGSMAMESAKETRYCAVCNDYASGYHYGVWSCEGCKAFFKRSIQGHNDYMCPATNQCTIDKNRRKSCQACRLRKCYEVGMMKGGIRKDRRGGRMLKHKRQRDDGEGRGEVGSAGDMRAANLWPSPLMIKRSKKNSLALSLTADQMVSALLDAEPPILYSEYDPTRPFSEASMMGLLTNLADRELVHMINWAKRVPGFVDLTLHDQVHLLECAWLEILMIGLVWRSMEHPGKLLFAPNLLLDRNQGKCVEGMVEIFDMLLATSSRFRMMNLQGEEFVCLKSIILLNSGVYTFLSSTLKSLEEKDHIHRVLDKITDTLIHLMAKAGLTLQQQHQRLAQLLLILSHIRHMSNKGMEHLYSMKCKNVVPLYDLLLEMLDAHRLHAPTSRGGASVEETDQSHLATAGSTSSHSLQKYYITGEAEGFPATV

Assay [4] is described as follows: qHTS assay to identify small molecule HDAC inhibitors - cell viability counter screen (AID 1259365). Note: series mostly up to about 92 µM; nearly all actives have a fitted effect of over 50% in size. In short, it runs like this: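 CellTiter-Glo luminescence (30 min, room temperature) reported viability after a 2 h compound exposure at 37 C. Cells: wild-type HCT-116, 1,500 per well, seeded the night before.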
Assay [5] is described as follows: qHTS assay to identify small molecule agonists of the sonic hedgehog signaling (Shh) pathway - cell viability counter screen (AID 1259366). Note: nearly all actives have a fitted effect of over 50% in size. In short, it runs like this:
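Cytotoxicity counter screen: CellTiter-Fluor reagent added after 23 h compound exposure, then 1 h at 37C and fluorescence read. Cells were 3T3 Gli1-Luc, seeded 2,000 per well and dosed 4 h post-plating.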

A short description of assay [6]: qHTS assay to identify small molecule antagonists of the sonic hedgehog signaling (Shh) pathway - cell viability counter screen (AID 1259367). Note: nearly all actives have a fitted effect of over 55% in size. The gist of the method:
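Cells: 3T3 Gli1-Luc, 2,000/well, 4 hr pre-incubation. Compounds in DMSO, then conditioned medium. Incubation 24 hr, 37C, 5% CO2. CellTiter-Fluor at 23 hr, 1 hr, fluorescence.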

A short description of assay [7]: qHTS assay to identify small molecule agonists of the sonic hedgehog signaling (Shh) pathway (AID 1259368; calls by dose curve; note: series mostly up to about 92 µM; nearly all actives have a fitted effect of over 15% in size). The gist of the method: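 NIH/3T3-derived 3T3Gli1-Luc cells carrying a stably integrated Gli1 response element–firefly luciferase reporter were plated, left 4 hr at 37 C, then given compounds in DMSO for 24 hr. Luminescence was read 30 min after adding luciferase reagent.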

Assay [8] in a line: qHTS assay to identify small molecule antagonists of the sonic hedgehog signaling (Shh) pathway (AID 1259369; calls by dose curve; note: nearly all actives have a fitted effect of over 45% in size; note: potency is the fitted concentration of half-maximal effect). The gist of the method: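 NIH/3T3-derived 3T3Gli1-Luc cells with stably integrated Gli1-Luc reporter were preincubated 4hr at 37 C, then given compounds in DMSO plus Shh conditioned medium and incubated 24hr. Firefly luciferase luminescence read after 30min reagent at room temperature.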

The target of assay [9] is Estrogen receptor beta (Homo sapiens) (UniProt Q92731). Kind of assay: qHTS assay to identify small molecule agonists of the estrogen receptor beta (ER-beta) signaling pathway (AID 1259377; active = well fitted activation curve with a large enough effect in the signal ratio in the repeat runs, not every such curve was filed as active; the % refers to the signal ratio). The gist of the method: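 Ratiometric beta-lactamase FRET read-out came after 2 h substrate loading at room temperature. It followed 16 h compound treatment at 37C of GripTite HEK293T cells carrying a UAS-bla reporter, plated in 2% charcoal-stripped FBS medium.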
Estrogen receptor beta (Homo sapiens), sequence (Q92731 whole entry, looked up): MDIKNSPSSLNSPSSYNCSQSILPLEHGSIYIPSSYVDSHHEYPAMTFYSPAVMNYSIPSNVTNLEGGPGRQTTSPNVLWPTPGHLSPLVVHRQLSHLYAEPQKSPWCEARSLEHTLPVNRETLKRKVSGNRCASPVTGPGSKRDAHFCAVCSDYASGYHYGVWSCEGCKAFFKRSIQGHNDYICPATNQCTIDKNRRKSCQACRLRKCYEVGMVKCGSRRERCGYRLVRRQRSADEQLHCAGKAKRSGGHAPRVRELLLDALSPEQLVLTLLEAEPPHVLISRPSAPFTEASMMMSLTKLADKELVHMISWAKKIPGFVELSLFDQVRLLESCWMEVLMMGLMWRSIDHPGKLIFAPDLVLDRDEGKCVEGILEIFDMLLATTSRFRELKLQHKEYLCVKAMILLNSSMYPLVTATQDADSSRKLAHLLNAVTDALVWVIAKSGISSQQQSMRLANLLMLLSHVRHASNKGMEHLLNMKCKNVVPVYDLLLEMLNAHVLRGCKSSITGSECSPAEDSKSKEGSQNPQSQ

Assay [10] has the same target. Kind of assay: qHTS assay to identify small molecule antagonists of the estrogen receptor beta (ER-beta) signaling pathway (AID 1259378; active = well fitted inhibition curve with a large enough effect in the signal ratio in the repeat runs, not every such curve was filed as active; the % refers to the signal ratio). The gist of the method: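 Antagonist mode: compounds added to beta-lactamase reporter HEK293T ER-beta-UAS cells stimulated with E2 (1nM final), 16 hr at 37C. LiveBLAzer B/G FRET substrate, 2 hours room temperature, fluorescence read-out.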

Assay [11] can be described thus: qHTS assay to identify small molecule agonists of the androgen receptor (AR) signaling pathway in the presence of an antagonist - cell viability counter screen (AID 1259379). Note: nearly all actives have a fitted effect of over 25% in size. Note: potency is the fitted concentration of half-maximal effect. In short, it runs like this:
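MDA-kb2 human breast carcinoma cells (stable MMTV-luciferase, AR/GR responsive) were seeded 3,000 cells/well, pre-incubated 5 hr at 37C without CO2, then given 3.0uM nilutamide and compounds at 15 concentrations for 16 hr. Viability was read by CellTiter-Fluor fluorescence.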

The nature of assay [12]: qHTS assay to identify small molecule agonists of the estrogen receptor beta (ER-beta) signaling pathway - cell viability counter screen (AID 1259380). Note: nearly all actives have a fitted effect of over 30% in size. Note: potency is the fitted concentration of half-maximal effect. In short, it runs like this:
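ER-beta-UAS-bla HEK293T cells in medium with 2% charcoal-stripped FBS were preincubated 6 hr at 37C, dosed with compound in DMSO for 16 hr, then after the bla read, CellTiter-Glo was added for 30 min at room temperature; luminescence recorded.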

Assay [13] is described as follows: qHTS assay to identify small molecule antagonists of the estrogen receptor beta (ER-beta) signaling pathway - cell viability counter screen (AID 1259382). Note: nearly all actives have a fitted effect of over 55% in size. Note: potency is the fitted concentration of half-maximal effect. The gist of the method: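 ER-beta-UAS-bla HEK293T cells (2,000/well, 2% charcoal-stripped FBS) were pre-incubated 6 hr at 37C, then given compound plus 1nM final 17-beta-estradiol for 16 hr. Viability was read in the same wells by CellTiter-Glo luminescence after 30 min at room temperature.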

The target of assay [14] is Estrogen receptor (Homo sapiens) (UniProt P03372). Kind of assay: qHTS assay to identify small molecule agonists of the estrogen receptor alpha (ER-alpha) signaling pathway in the presence of an antagonist (AID 1259383; calls by dose curve; note: top concentration of the series differs between compounds; nearly all actives have a fitted effect of over 15% in size). The gist of the method:
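VM7Luc4E2 cells (endogenous full-length ER-alpha, 4×ERE-luciferase) were precultured 5 days in phenol red-free medium with 10% charcoal-stripped FBS, given 10.0nM ICI-182,780 (final), then treated with compounds at 15 concentrations for 22hr at 37C; luminescence read with ONE-Glo.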

A short description of assay [15]: qHTS assay to identify small molecule agonists or antagonists of the thyroid stimulating hormone receptor (TSHR) signaling pathway - wild type cell line counter screen (AID 1259384; calls by dose curve; note: potency is the fitted concentration of half-maximal effect). The gist of the method: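 Counter screen in untransfected Hek293: compounds (15-point titration, triplicate) plus phosphodiesterase inhibitor Ro20-1724 added after 18 h plating; 30 min RT. Intracellular cAMP via competitive d2/cryptate immunoassay, 1 h incubation.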

Assay [16] addresses Thyrotropin receptor (Homo sapiens) (UniProt P16473). Kind of assay: qHTS assay to identify small molecule antagonists of the thyroid stimulating hormone receptor (TSHR) signaling pathway (AID 1259385; calls by dose curve; note: nearly all actives have a fitted effect of over 20% in size; note: potency is the fitted concentration of half-maximal effect). The gist of the method:
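Antagonist mode: compound-treated TSHR-expressing HEK293 cells were stimulated with 1.5 ng/mL TSH (final) in presence of Ro20-1724 for 30 min at RT. HTRF cAMP detection after 1 h; each compound tested at 15 concentrations, triplicate.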

Assay [17] can be described thus: qHTS assay to identify small molecule phospholipidosis (PLD) inducers (AID 1259344; active = well fitted curve in the direction sought with a large enough effect; an effect the other way counts as inactive or inconclusive). The gist of the method: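 Phospholipidosis is scored by imaging LipidTOX-stained pits in HepG2 cells exposed to compound for 24 h at 37 C; pit counts and integrated intensities per well and per cell serve as outputs.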
Assay [18] can be described thus: qHTS assay to identify small molecule agonists of the estrogen receptor alpha (ER-alpha) signaling pathway in the presence of an antagonist - cell viability counter screen (AID 1259386). Note: series mostly up to about 92 µM; nearly all actives have a fitted effect of over 30% in size. The gist of the method: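 VM7Luc4E2 cells (endogenous full-length ER-alpha, 4×ERE-luciferase) were held 5 days in phenol red-free medium with 10% charcoal-stripped FBS, plated, then given 10.0nM ICI-182,780 and compounds at 15 concentrations for 22hr at 37C; viability read by CellTiter-Fluor fluorescence.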

Assay [19] has as its target Androgen receptor (Homo sapiens) (UniProt P10275). Kind of assay: qHTS assay to identify small molecule agonists of the androgen receptor (AR) signaling pathway in the presence of an antagonist (AID 1259381; calls by dose curve; note: nearly all actives have a fitted effect of over 15% in size). In short, it runs like this:
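MDA-kb2 human breast carcinoma cells carrying an MMTV-luciferase reporter (AR- and GR-responsive) were treated with compounds at 15 concentrations plus 3.0uM final nilutamide for 16hr at 37C without CO2; luminescence was read after ONE-Glo addition.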

Assay [20] is described as follows: qHTS assay to identify small molecule HDAC inhibitors (AID 1259364). Note: top concentration of the series differs between compounds; nearly all actives have a fitted effect of over 45% in size. The gist of the method: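 Wild-type HCT-116 cells were plated overnight, exposed to compounds for 2 h at 37 °C, then given HDAC-Glo class I/II luminogenic reagent for 30 min at room temperature before luminescence was read.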

Molecules are shown by their SMILES. Several values for one entry are separate records, joined by “and”; a condition that tells them apart may be missing. Identical values can stand only once. A number with no mark means an inactive call. Records with an inconclusive call do not appear. Activity calls are given as the source filed them. Unless noted, calls come from the whole dose curve; as a rule, active = well fitted curve in the direction sought with a large enough effect in the repeat runs; inconclusive = weak or mixed curves; inactive = no such curve, though single readings can be large; an effect the other way counts as inactive or inconclusive.

Thyrotropin receptor (Homo sapiens), sequence (P16473 whole entry, looked up): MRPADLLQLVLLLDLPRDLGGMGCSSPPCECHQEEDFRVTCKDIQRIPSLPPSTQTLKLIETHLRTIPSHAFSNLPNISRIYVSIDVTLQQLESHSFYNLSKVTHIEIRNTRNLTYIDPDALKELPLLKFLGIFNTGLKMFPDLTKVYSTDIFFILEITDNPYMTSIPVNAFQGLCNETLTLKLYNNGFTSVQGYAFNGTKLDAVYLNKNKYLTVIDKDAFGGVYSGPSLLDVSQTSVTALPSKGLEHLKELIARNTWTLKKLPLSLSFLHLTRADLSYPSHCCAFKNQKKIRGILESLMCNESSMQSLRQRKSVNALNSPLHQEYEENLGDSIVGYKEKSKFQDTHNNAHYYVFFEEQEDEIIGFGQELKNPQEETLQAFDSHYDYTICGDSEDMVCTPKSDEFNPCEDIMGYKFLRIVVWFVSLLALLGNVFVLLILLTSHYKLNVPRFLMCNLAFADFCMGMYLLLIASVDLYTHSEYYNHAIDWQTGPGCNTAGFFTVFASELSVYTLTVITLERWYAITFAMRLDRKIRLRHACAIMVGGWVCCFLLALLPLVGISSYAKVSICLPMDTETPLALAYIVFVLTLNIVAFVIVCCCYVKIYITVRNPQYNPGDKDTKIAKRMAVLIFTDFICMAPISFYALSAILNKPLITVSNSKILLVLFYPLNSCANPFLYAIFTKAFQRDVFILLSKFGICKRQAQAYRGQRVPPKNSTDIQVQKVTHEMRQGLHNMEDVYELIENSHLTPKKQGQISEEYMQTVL

With `CCC/C=C/C=O`, the Potency entry in assay [1], in [2], in assay [3], in assay [5], in [6] and in assay [7] was “inactive” in each case. Moreover, the Potency entry in [8], in assay [9], in [10], in assay [11], in [12] and in assay [13] was “inactive” throughout. Besides, the Potency entry in assay [14], in [15] and in assay [16] was “inactive” each time. Also, the outcome in assay [4] was inactive.
Regarding `C=C[C@@]1(C)CC(=O)[C@]2(O)[C@@]3(C)[C@@H](O)CCC(C)(C)[C@@H]3[C@H](O)[C@H](OC(C)=O)[C@@]2(C)O1`, the Potency result in assay [1], in assay [17], in assay [6], in [7], in [9] and in [14] was “inactive” in each case. The Potency entry in assay [18] is “inactive”. For the same compound, the Potency in assay [3] is 15.4 µM (active) and 7.5 µM (active); in assay [8] it was 2.4 nM (active) and 211 nM (active); in assay [11] it was 48.6 µM (active); in assay [12] it was 19.3 µM (active) and 11.9 µM (active); in [13], 21.7 µM (active) and 15 µM (active); in assay [15] it was 63.6 nM (active) and 256 nM (active). The result in assay [4] was inactive.
`CC(C)[N+](C)(CCOC(=O)C1c2ccccc2Oc2ccccc21)C(C)C`: the Potency entry in [1], in [3], in [17], in assay [5], in assay [6] and in [7] was “inactive” each time. The Potency result in assay [11], in assay [12], in assay [13], in assay [14], in assay [16] and in [18] was “inactive” throughout. In addition, in assay [4], the compound was called inactive.
`CC1(C)C(C=C(Cl)Cl)C1C(=O)OCc1cccc(Oc2ccccc2)c1` (configuration not stated): the Potency result in [1], in assay [2], in [3], in assay [17], in [5] and in assay [6] was “inactive” throughout. In addition, the Potency entry in assay [7], in assay [8], in assay [11], in assay [12], in assay [19] and in assay [13] was “inactive” in each case. Moreover, the Potency entry in [14], in assay [15], in assay [16] and in assay [18] was “inactive” in each case. For the same compound, the compound was classed as inactive in assay [4].
Take `CC(=O)O[C@]1(C(C)=O)CC[C@H]2[C@@H]3C=C(Cl)C4=CC(=O)CC[C@]4(C)[C@H]3CC[C@@]21C`: the Potency result in assay [1], in assay [3], in assay [17], in assay [5], in assay [6] and in assay [7] was “inactive” throughout. Also, the Potency result in [8], in assay [9], in assay [10], in [11], in assay [12] and in assay [13] was “inactive” throughout. Also, the Potency result in assay [14] and in assay [15] was “inactive” each time. For the same compound, the outcome in assay [4] was inactive. Besides, the Potency in [16] is 29.8 µM (active).
As for `CC[C@]12CCCN3CCc4c(n(c5ccccc45)[C@@](O)(C(=O)OC)C1)[C@@H]32`, the Potency entry in assay [1], in assay [2], in [17], in assay [20], in [5] and in assay [6] was “inactive” each time. Also, the Potency entry in assay [7], in assay [8], in assay [11], in [12], in assay [19] and in assay [13] was “inactive” throughout. Also, in [18], the Potency result was “inactive”. Also, the compound was called inactive in [4].
In the case of `c1ccc2c(c1)ccc1ncccc12`, the Potency result in assay [1], in [3], in assay [20], in assay [5], in [6] and in assay [7] was “inactive” each time. The Potency entry in assay [8], in [9], in assay [10], in assay [11], in assay [12] and in assay [19] was “inactive” throughout. Besides, the Potency result in [13], in [14], in assay [16] and in assay [18] was “inactive” in each case. Also, in assay [2], the Potency is 3.83 µM (active) and 5.45 µM (active). Besides, the call in assay [4] was inactive.
Take `NCCN`: the Potency entry in assay [1], in assay [3], in [17], in assay [20], in assay [5] and in assay [6] was “inactive” throughout. Besides, the Potency result in assay [7], in [11], in assay [12], in assay [13], in [14] and in [16] was “inactive” each time. Also, the Potency entry in assay [18] is “inactive”. Besides, the compound was called inactive in [4].
